In the supplement of paper PMC8728848:
Many of the other results were omitted from the sample, so the strongest signals are more common in it than they were.

What follows are substances tested on Neu5Ac(a2-3)Gal(b1-3)GlcNAc(b1-2)Man(a1-3)[GlcNAc(b1-4)][Neu5Ac(a2-3)Gal(b1-3)GlcNAc(b1-2)Man(a1-6)]Man(b1-4)GlcNAc(b1-4)GlcNAc (assay: glycan array binding signal (z-score within array); higher = stronger binding). Details: glycan notation: IUPAC condensed, linker removed.
Outline: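 From the Consortium for Functional Glycomics database, 3228 arrays were curated, keeping only those whose protein sequence was available. Binding is given as a within-array Z-score averaged across arrays sharing a protein sequence and across linkers. Negative Z-scores can be read as non-binding.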

Row | Substance | glycan array binding signal (z-score)
1 | AgI/IIC123-GFP (Streptococcus mutans) | -0.265
2 | AgI/II Vhelical-GFP (Streptococcus mutans) | 1.2
3 | LcI (Legionella pneumophila) | -0.429
